Measured values published in publication PMC7819943, “Rice protein-binding microarrays: a tool to detect cis-acting elements near promoter regions in rice”.
The full ranking holds about 39,000 sequences; the median of “fluorescence intensity (a.u.)” is about 4,300, and the highest 2% start at about 39,000. The list comes from a sample in which the highest values are over-represented; it also holds similar and randomly drawn sequences.

target: T1, OsSMF1 (Oryza sativa, UniProt Q6ZLB0 1-436); assay: protein-binding microarray (RPBM); PBS, 2% BSA, 51.3 ng/ul salmon testes DNA, 50 uM zinc acetate, 200 nM TF, 25 C, 1 h; high values mean tight binding; settings: protein: recombinant; tags: N-terminal polyhistidine and DsRed monomer fusion (pET32a); chain copies: 2; label: CyDye5-dUTP incorporated in the synthesized complementary strand; 3' TTTTT single-stranded linker to array surface; dsDNA, one strand shown
T1 sequence: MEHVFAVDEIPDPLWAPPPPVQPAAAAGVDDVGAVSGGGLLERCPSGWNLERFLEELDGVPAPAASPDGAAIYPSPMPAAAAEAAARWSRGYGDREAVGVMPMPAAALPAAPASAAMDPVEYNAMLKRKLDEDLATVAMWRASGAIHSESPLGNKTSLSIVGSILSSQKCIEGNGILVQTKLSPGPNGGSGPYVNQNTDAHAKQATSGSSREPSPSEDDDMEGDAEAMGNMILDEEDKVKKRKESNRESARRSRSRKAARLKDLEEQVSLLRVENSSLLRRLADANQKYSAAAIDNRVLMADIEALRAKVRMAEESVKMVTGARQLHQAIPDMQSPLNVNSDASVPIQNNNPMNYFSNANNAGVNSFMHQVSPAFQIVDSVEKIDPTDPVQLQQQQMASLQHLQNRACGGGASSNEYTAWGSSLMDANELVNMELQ
Outline: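 The binding signal is fluorescence intensity per array feature (arbitrary units). Readings came from an Axon 4000B scanner after a washed, 2% BSA-blocked, double-stranded custom Agilent array had been incubated for 1 h at 25 °C with 200 nM protein and 50 µM zinc acetate. The protein was a Ni–NTA-purified transcription factor fused N-terminally to polyhistidine and DsRed, expressed in E. coli BL21-CodonPlus.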

Row | Sequence | binding signal
1 | GGAGGAAAATGGCCCTGATCAGCATCAGGGCAAGTACTATCGGAGTCACCTAGTGCAG | 3200 fluorescence intensity (a.u.)
2 | GTTTGGAATTTTGGATAGAAATTCCGGGCGTGACACATCGCGGAGTCACCTAGTGCAG | 5880 fluorescence intensity (a.u.)
3 | TCTTCAAACTTCCAACTTTTCCATCACATCAAAACTTTCCCGGAGTCACCTAGTGCAG | 3340 fluorescence intensity (a.u.)
4 | TTATGGACTGATATGGGCCGTTGGATTGGTTTCGGTTTTGCGGAGTCACCTAGTGCAG | 5480 fluorescence intensity (a.u.)
5 | AGAGGGACGTCGACGCGTGGTGCCGTGGTGGTGTCGCTCGCGGAGTCACCTAGTGCAG | 3400 fluorescence intensity (a.u.)
6 | GGGGTTAGTCGCCGGAGGTGTGGCGTGTCGACACGTACGCCGGAGTCACCTAGTGCAG | 8720 fluorescence intensity (a.u.)
7 | CGCCGAGCTGCCACGCTCGCGTCGCGTCCAGATGCGCGCGCGGAGTCACCTAGTGCAG | 3680 fluorescence intensity (a.u.)
8 | TCCTTCCATACTGTATAAATACTTTGAAATTCTAATATAGCGGAGTCACCTAGTGCAG | 44200 fluorescence intensity (a.u.)
9 | AGAGGTTCAAACTGTATATGTTCTAGACCATTCACAAGCTCGGAGTCACCTAGTGCAG | 64100 fluorescence intensity (a.u.)
10 | GCGTCACGTTCCTGTCGGCGGCGGCCAACGTGGCCCGCGTCGGAGTCACCTAGTGCAG | 15200 fluorescence intensity (a.u.)
11 | AGTAACCGACTCCTTTCCAACGTGTTCCCCACGAAGCCGGCGGAGTCACCTAGTGCAG | 4560 fluorescence intensity (a.u.)
12 | CACCTGCAGCTGCCACGTCAGAGCCACGTCGGATTCCAACCGGAGTCACCTAGTGCAG | 40800 fluorescence intensity (a.u.)
13 | GCAGTATATGTGTGTGTGCTTTCTTTTGGGATAGAGTCTGCGGAGTCACCTAGTGCAG | 3460 fluorescence intensity (a.u.)
14 | CCAACTTTTCCATCACATCGTTCCAATTTCAACCAAACTTCGGAGTCACCTAGTGCAG | 21900 fluorescence intensity (a.u.)
15 | TATGTAGTACCACCCTGGTGTCACACATGTACCACTTGGTCGGAGTCACCTAGTGCAG | 3910 fluorescence intensity (a.u.)
16 | CAATCCCACCTCGCGCGATGACTCCGCACCCGCCCCACCTCGGAGTCACCTAGTGCAG | 7260 fluorescence intensity (a.u.)
17 | GATCTAGCCGACTCGATCCCGCCGATGACGATTCCATCCCCGGAGTCACCTAGTGCAG | 39300 fluorescence intensity (a.u.)
18 | AGTAAATCCACATCAACAGCATTCTGTTGTTAACTCTGCCCGGAGTCACCTAGTGCAG | 6820 fluorescence intensity (a.u.)
19 | TGTTTGGACATATGCATGGAGCATTAAATGTGGATGAAAACGGAGTCACCTAGTGCAG | 4350 fluorescence intensity (a.u.)
20 | TGCGCCGATAGCTCCTGTCAACGTGTCACGCGCTGCGCCTCGGAGTCACCTAGTGCAG | 8650 fluorescence intensity (a.u.)
21 | AATTTAACTCTTTCCCGCGTGGATGGCCGCATATATATGCCGGAGTCACCTAGTGCAG | 3460 fluorescence intensity (a.u.)
22 | GTCCATATATCCGATGTGACACGCCAACACTTTTCGTATCCGGAGTCACCTAGTGCAG | 4090 fluorescence intensity (a.u.)
23 | GATGATGATGATGATGATGATGAGAAGGTGGTGCCGCCGCCGGAGTCACCTAGTGCAG | 4280 fluorescence intensity (a.u.)
24 | TATGTATGATCTCTTCCTGTAACATTTTCATCATCTAACCCGGAGTCACCTAGTGCAG | 3480 fluorescence intensity (a.u.)
25 | TTTACATGTGTAGATCTAATGATGTGTTAATGCTAGTATACGGAGTCACCTAGTGCAG | 4500 fluorescence intensity (a.u.)
26 | CAACAATACAGTTATTGGTAATTACAAGCTACTAGTATACCGGAGTCACCTAGTGCAG | 18600 fluorescence intensity (a.u.)
27 | TTCTCAGCCAATCCCCAGCTCACACGTGCCAACTCTTCCACGGAGTCACCTAGTGCAG | 7630 fluorescence intensity (a.u.)

Row | Sequence | binding signal
28 | TTTTCTATCACATCGTTTTAATTTCAATCAAACTTCCAATCGGAGTCACCTAGTGCAG | 45300 fluorescence intensity (a.u.)
29 | ATTGAATATAATTGGATATAAACAGTTTAAAACTATACTCCGGAGTCACCTAGTGCAG | 5510 fluorescence intensity (a.u.)
30 | GTTCAATTCCTGCTGGATGCACGTGAACCGGAACGTTCCACGGAGTCACCTAGTGCAG | 52000 fluorescence intensity (a.u.)
31 | TTTCGGGATCCGACACGGGCTGAATCCGGCCCATCCAAACCGGAGTCACCTAGTGCAG | 37800 fluorescence intensity (a.u.)
32 | AAAGAGATTATGCGGATATGCCCTTGCAAACCGGGGCAGTCGGAGTCACCTAGTGCAG | 49900 fluorescence intensity (a.u.)
33 | TACTACTTCCGATCAGAGCCATACCAATGCCACGACACGACGGAGTCACCTAGTGCAG | 4090 fluorescence intensity (a.u.)
34 | CGGAAACAGATCATCAAACCCATACGTCAGTGATCCAAGTCGGAGTCACCTAGTGCAG | 3410 fluorescence intensity (a.u.)
35 | GCCACGTGGGATGAAGCCTAAGTCAACATCGCCACGTCAGCGGAGTCACCTAGTGCAG | 43200 fluorescence intensity (a.u.)
36 | CACTTGGTAATTACTTCTACTATGTCATCCTTATCATAATCGGAGTCACCTAGTGCAG | 3200 fluorescence intensity (a.u.)
37 | ATTTAATAGTCCGGGAGGCATGCTTACGGACAAGGACGAACGGAGTCACCTAGTGCAG | 47100 fluorescence intensity (a.u.)
38 | GTTTTGTGATTTGGTACATGTGGTAGCATTCACCAAATGTCGGAGTCACCTAGTGCAG | 39600 fluorescence intensity (a.u.)
39 | TCGTGGGAATGGCTGAGGATTAGGGCGCCACGTCATCGTTCGGAGTCACCTAGTGCAG | 45600 fluorescence intensity (a.u.)
40 | CCGAGTCAATACTGCCACGTAGCGCGCCACGTCAGCGAAACGGAGTCACCTAGTGCAG | 26300 fluorescence intensity (a.u.)
41 | ACTTTGTACTAGTTTTCATATTATGTCATTCTTTAACCATCGGAGTCACCTAGTGCAG | 3650 fluorescence intensity (a.u.)
42 | CGGTCGACCCACCGTCTGCCACGTCAGCTTGCCGCCCACCCGGAGTCACCTAGTGCAG | 22800 fluorescence intensity (a.u.)
43 | CACCACCCTAAATGGAATAAGAAAATTCTTATTTGTGAATCGGAGTCACCTAGTGCAG | 3440 fluorescence intensity (a.u.)
44 | TCGATTGGGGATTGGGGATTGGGGATCAGGAGGGATGGGGCGGAGTCACCTAGTGCAG | 4350 fluorescence intensity (a.u.)
45 | GCGTGCGCGTCGACGTCGTCACCGCCGTCCACGGCGTAGTCGGAGTCACCTAGTGCAG | 5680 fluorescence intensity (a.u.)
46 | CGCATTGAGCCATTTACACTACACACACAGCCCCAGATTCCGGAGTCACCTAGTGCAG | 3420 fluorescence intensity (a.u.)
47 | GCCACCCTCAGCCACTGGCCATCCGTGGGCCCCACCATCCCGGAGTCACCTAGTGCAG | 22500 fluorescence intensity (a.u.)
48 | GAGAGGAGGAAGACAGAGAGGAGAGATGAGATAGGATCAACGGAGTCACCTAGTGCAG | 46200 fluorescence intensity (a.u.)
49 | GCCCCGCGGCTTCCGGCTGCCGTCGCCGCGAGCCCCGTGGCGGAGTCACCTAGTGCAG | 5050 fluorescence intensity (a.u.)
50 | CACTTGATGAGCTCCTCTCCATGTCCTCAAACGTACTGAACGGAGTCACCTAGTGCAG | 25100 fluorescence intensity (a.u.)
51 | CGACGAGAAGGACACCTCCTCGGAAAAGGGAGGGCGTCGGCGGAGTCACCTAGTGCAG | 44600 fluorescence intensity (a.u.)
52 | GCACCTCGCAATATCCATGGTCCCCGCTGCCCGTGGACTCCGGAGTCACCTAGTGCAG | 41200 fluorescence intensity (a.u.)
53 | TGTGGAGTCCACGTGGGACTTAGCCGCCACATCAATAAAACGGAGTCACCTAGTGCAG | 9160 fluorescence intensity (a.u.)
54 | CTGCACCTGCTTGATCTCTTCTATGTCACTGTTCCTCTGACGGAGTCACCTAGTGCAG | 3220 fluorescence intensity (a.u.)
